The target in test [1] is T1, Serine/threonine-protein kinase TBK1 (Homo sapiens) (UniProt Q9UHD2).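 Note: values are mean inhibition of TBK1, screened as part of the GSK published kinase inhibitor set.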
T1 sequence (whole entry): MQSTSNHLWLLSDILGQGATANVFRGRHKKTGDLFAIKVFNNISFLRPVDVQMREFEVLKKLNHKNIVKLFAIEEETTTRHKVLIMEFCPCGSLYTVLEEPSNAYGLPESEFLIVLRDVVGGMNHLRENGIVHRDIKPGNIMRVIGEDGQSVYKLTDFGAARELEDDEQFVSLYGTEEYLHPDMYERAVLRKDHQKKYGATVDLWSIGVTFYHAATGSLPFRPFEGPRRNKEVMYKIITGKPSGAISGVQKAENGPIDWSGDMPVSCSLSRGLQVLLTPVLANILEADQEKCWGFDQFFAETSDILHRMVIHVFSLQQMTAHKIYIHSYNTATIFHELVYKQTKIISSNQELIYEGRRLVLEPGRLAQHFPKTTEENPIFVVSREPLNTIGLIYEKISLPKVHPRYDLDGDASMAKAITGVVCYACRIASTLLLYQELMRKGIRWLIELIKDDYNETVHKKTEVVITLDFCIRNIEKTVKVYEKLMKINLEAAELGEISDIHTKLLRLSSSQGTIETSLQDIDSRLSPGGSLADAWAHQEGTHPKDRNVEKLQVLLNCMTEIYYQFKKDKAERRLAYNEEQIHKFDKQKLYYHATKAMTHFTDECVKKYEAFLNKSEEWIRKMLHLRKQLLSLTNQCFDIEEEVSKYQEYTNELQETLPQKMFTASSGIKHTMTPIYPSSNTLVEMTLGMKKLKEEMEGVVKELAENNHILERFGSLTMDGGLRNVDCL
Conditions: at 1 µM.

The target in test [2] is T2, Testis-specific serine/threonine-protein kinase 1 (Homo sapiens) (UniProt Q9BXA7).
T2 sequence (whole entry): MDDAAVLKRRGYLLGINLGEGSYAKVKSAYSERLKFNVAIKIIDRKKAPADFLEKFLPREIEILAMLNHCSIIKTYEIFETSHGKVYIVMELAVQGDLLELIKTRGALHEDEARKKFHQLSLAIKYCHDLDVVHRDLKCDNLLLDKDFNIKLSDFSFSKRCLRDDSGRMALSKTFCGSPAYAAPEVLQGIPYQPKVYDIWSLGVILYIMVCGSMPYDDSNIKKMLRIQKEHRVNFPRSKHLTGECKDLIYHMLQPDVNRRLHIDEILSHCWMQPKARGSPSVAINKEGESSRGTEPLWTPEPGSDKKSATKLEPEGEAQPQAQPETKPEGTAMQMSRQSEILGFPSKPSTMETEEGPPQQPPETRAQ
The note with it: at 0.1 µM.

Test [3] has as its target T2, Testis-specific serine/threonine-protein kinase 1 (Homo sapiens). The note with it: at 1 µM.
In test [4] the target is T3, Testis-specific serine/threonine-protein kinase 2 (Homo sapiens) (UniProt Q96PF2).
T3 sequence (whole entry): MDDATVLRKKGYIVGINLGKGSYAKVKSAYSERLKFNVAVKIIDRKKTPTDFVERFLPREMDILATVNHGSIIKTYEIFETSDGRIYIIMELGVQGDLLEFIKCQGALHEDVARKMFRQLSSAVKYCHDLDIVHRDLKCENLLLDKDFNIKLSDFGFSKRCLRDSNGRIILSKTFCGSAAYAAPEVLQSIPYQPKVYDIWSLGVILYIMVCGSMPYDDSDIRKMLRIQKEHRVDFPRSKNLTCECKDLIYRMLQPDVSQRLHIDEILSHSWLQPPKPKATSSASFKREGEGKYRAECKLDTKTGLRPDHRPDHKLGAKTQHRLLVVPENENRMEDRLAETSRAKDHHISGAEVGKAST
Conditions: at 0.1 µM.

Test [5] addresses T3, Testis-specific serine/threonine-protein kinase 2 (Homo sapiens). The note with it: at 1 µM.
Test [6] addresses Casein kinase I isoform alpha (Homo sapiens) (UniProt P48729). The note with it: at 0.1 µM.
The target is the same in test [7]. Conditions: at 1 µM.
In test [8] the target is Casein kinase I isoform gamma-1 (Homo sapiens) (UniProt Q9HCP0). Conditions: at 0.1 µM.
Chain of Casein kinase I isoform gamma-1 (Homo sapiens) (Q9HCP0 whole entry, looked up, canonical isoform): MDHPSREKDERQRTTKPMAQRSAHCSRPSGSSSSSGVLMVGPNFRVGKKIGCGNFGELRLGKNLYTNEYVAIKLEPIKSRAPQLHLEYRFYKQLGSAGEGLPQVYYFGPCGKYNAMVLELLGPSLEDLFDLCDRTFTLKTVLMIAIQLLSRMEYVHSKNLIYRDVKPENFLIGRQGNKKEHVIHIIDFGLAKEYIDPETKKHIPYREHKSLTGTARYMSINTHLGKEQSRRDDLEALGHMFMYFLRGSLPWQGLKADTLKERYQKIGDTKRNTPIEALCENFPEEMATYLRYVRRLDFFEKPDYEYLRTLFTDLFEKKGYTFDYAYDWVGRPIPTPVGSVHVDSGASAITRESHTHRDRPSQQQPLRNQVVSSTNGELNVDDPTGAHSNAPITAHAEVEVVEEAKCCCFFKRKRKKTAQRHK
For test [9] the target is unchanged. Conditions: at 1 µM.
The target of test [10] is Casein kinase I isoform gamma-2 (Homo sapiens) (UniProt P78368). Conditions: at 0.1 µM.
Chain of Casein kinase I isoform gamma-2 (Homo sapiens) (P78368 whole entry, looked up, canonical isoform): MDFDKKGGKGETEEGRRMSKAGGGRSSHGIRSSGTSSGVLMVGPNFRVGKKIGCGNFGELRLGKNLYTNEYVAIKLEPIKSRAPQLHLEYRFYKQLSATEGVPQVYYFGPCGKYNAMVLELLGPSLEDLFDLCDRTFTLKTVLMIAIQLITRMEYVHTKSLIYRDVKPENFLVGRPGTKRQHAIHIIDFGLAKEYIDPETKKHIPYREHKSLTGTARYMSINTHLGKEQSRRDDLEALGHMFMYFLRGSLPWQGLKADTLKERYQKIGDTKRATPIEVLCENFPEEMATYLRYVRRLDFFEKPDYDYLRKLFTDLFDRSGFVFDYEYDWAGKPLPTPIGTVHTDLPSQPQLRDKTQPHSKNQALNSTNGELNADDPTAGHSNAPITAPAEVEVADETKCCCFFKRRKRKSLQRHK
Test [11] has the same target. The note with it: at 1 µM.
The target in test [12] is Casein kinase I isoform gamma-3 (Homo sapiens) (UniProt Q9Y6M4). Conditions: at 0.1 µM.
Chain of Casein kinase I isoform gamma-3 (Homo sapiens) (Q9Y6M4 whole entry, looked up, canonical isoform): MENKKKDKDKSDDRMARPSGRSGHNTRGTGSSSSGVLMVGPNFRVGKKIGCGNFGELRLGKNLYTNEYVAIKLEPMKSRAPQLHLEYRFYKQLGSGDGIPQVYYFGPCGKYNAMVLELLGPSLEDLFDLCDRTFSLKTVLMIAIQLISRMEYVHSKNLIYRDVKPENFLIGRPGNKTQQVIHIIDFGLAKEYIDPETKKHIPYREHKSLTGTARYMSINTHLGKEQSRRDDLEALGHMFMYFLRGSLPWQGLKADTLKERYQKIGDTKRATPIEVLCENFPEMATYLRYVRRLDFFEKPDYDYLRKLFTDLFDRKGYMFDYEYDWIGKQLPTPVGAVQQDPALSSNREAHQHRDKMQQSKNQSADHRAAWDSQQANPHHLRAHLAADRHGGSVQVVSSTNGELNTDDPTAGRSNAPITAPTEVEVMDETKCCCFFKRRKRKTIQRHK
The target is the same in test [13]. The note with it: at 1 µM.
In test [14] the target is Cyclin-dependent kinase 1 (Homo sapiens) (UniProt P06493). Conditions: at 0.1 µM.
Chain of Cyclin-dependent kinase 1 (Homo sapiens) (P06493 whole entry, looked up): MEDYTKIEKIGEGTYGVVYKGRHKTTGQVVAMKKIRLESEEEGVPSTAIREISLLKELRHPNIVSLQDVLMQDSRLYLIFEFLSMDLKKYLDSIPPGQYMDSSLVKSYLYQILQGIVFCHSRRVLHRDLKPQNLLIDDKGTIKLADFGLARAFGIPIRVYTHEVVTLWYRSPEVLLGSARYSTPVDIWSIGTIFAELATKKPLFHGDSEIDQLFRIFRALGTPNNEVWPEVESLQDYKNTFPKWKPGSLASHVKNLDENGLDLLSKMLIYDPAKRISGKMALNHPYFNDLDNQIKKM
Test [15] shares this target. Conditions: at 1 µM.
For test [16], the target named is Cyclin-dependent kinase 2 (Homo sapiens) (UniProt P24941). The note with it: at 0.1 µM.
Test [17] shares this target. The note with it: at 1 µM.
Test [18] has the same target. The note with it: at 0.1 µM. This is another data set of the same source.
The target is the same in test [19]. Conditions: at 1 µM. The source holds these as a separate data set.
In test [20] the target is CDK3/Cyclin E (Homo sapiens) (UniProt P24864+Q00526). The note with it: at 0.1 µM.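 Note: reported percentages are mean inhibition values.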
Chain of CDK3/Cyclin E (Homo sapiens) (P24864 whole entry, looked up): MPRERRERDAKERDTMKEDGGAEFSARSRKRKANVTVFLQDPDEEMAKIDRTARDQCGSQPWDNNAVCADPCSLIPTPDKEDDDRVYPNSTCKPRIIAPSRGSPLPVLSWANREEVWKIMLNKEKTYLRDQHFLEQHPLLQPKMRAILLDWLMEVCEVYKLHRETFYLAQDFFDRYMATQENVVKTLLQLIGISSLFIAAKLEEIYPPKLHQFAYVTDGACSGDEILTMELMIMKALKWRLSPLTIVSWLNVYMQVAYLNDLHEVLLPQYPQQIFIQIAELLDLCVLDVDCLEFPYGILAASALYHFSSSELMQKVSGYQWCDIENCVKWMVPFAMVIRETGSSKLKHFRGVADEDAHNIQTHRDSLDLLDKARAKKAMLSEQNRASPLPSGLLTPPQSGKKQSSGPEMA
Chain of CDK3/Cyclin E (Homo sapiens) (Q00526 whole entry, looked up): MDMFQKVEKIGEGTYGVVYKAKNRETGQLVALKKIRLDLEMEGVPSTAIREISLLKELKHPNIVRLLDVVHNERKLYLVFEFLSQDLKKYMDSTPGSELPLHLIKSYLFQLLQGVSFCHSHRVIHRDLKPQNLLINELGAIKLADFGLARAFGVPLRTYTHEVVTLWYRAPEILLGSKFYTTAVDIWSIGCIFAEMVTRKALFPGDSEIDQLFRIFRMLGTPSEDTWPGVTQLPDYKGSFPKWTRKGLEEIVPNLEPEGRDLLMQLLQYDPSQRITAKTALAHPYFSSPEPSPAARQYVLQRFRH

Chain of Casein kinase I isoform alpha (Homo sapiens) (P48729 2-337 limits assumed): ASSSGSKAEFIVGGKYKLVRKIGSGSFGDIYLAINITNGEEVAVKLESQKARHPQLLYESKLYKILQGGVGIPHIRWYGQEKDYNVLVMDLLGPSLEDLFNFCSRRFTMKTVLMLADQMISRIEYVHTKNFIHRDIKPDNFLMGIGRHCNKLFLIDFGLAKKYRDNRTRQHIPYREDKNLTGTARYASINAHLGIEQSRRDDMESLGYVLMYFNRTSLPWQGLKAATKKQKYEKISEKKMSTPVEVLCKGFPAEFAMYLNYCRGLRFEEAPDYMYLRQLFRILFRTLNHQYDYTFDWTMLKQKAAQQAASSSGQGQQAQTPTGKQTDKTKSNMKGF

As for `c1ccc(Cc2nc3ccc(Nc4ncnc5ccccc45)cc3[nH]2)cc1`, the inhibition was 5.54% in [1]; 0.97% in [2]; 2.75% in test [3]; -0.59% in test [4]; 4.11% in [5]; 8.25% in test [6]. The inhibition worked out at 7.49% in [7]; 2.6% in test [8]; 6.23% in test [9]; 2.94% in test [10]; 8.66% in test [11]; 3.41% in test [12]. For the same molecule, the inhibition in [13] is 5.53%; in test [14] it was 3.12%; in test [15], 4.29%; in test [16] it was 2.89%; in test [17], 7.78%; in [18], 6.18%. Also, the inhibition in test [19] was found to be 8.1%; in test [20] it was 4.46%.

Regarding `O=S(=O)(CCOCc1ccc(-c2ccc3ncnc(Nc4ccc(OCc5cccc(F)c5)c(Cl)c4)c3c2)o1)c1ccccc1`, the inhibition is 2.8% in test [1]; 2.84% in [2]; 3.29% in [3]; 0.64% in test [4]; 1.88% in test [5]; -0.6% in test [6]. The inhibition in [7] was -0.08%; in [8] it was 0.56%; in test [9] it was 1.02%; in test [10], 0.09%; in [11] it was 1.75%; in [12], 0.25%. Further, the inhibition in test [13] is 0.46%; in [14], 3.78%; in test [15] it was 4.97%; in test [16] it was 2.29%; in [17] it was 2.76%; in test [18] it was 4.07%. Moreover, the inhibition is 6.29% in [19] and -0.59% in test [20].

As for `Oc1cccc(-c2nc(-c3ccccc3)[nH]c2-c2ccncc2)c1`, the inhibition amounted to 2.77% in test [1]; 5.01% in test [2]; 2.8% in [3]; 3.51% in test [4]; 2.57% in [5]; 12.6% in test [6]. The inhibition in test [7] came out at 23.9%; in [8] it was 2.26%; in test [9], 3.29%; in test [10], 2.14%; in [11], 2.78%; in test [12], 2.62%. In addition, the inhibition in test [13] is 2.68%; in [14], 0.66%; in [15], 2.64%; in [16], 1.15%; in test [17], -1.31%; in [18], 5.08%. Moreover, the inhibition in [19] is 6.33%; in test [20], 4.62%.

`Nc1ccc(C#Cc2cncnc2Nc2ccc(OCc3cccc(F)c3)c(Cl)c2)cc1`: the inhibition in test [1] was 3.55%; in [2], 2.73%; in [3] it was 2.62%; in test [4], 1.11%; in [5], 0.95%; in [6], 3.47%. The inhibition is 2.49% in [7]; 2.52% in test [8]; 2.66% in [9]; 1.58% in test [10]; 2.65% in [11]; 2.45% in test [12]. Further, the inhibition turned out to be 2.75% in test [13]; 1.11% in test [14]; 1.87% in test [15]; 1.4% in test [16]; 1.57% in test [17]; 2.14% in test [18]. Besides, the results for the inhibition in test [19] and in test [20] were 3.31% and -0.93%, respectively.

As for `NS(=O)(=O)c1ccc(N/N=C2\C(=O)Nc3ccc(Cl)cc32)cc1`, the inhibition in test [1] is 9.93%; in [2], 4.37%; in test [3] it was 6.32%; in [4], 3.29%; in [5] it was 2.98%; in test [6], 3.27%. Further, the inhibition in [7] worked out at 4.21%; in [8], 2.59%; in test [9], 3.4%; in test [10], 2.56%; in test [11], 3.33%; in test [12], 1.35%. The inhibition came to 3.48% in test [13]; 8.41% in [14]; 42.5% in [15]; 46.7% in test [16]; 102% in test [17]; 58.5% in test [18]. Further, the values for the inhibition in [19] and in test [20] were 80.5% and 40.8%, respectively.

As for `CN(C)CCCn1c(-c2nonc2N)nc2cnccc21`, the inhibition in test [1] was found to be 6.08%; in [2], 3.44%; in test [3] it was 7.78%; in [4], 0.64%; in test [5] it was 0.45%; in test [6], 5.03%. Besides, the inhibition in test [7] is 6.31%; in test [8] it was 4.45%; in [9] it was 5.34%; in [10], 3.15%; in test [11], 4.54%; in [12] it was 1.5%. The inhibition is 3.26% in test [13]; 1.58% in [14]; 2.19% in test [15]; 2.53% in test [16]; -3.59% in test [17]; 4.53% in test [18]. The figures for the inhibition in [19] and in test [20] were 6.13% and 4.24%, respectively.

(Values after ChEMBL document CHEMBL1961873, “Compounds: GSK PKIS; Assays: Nanosyn kinase panel” (2012).)
